Results on 25 compounds are retold here after PubChem BioAssay (NCATS).

The structures appear in SMILES notation. Inconclusive results are not listed. Values without a mark were called inactive. The source made the active and inactive calls. The call rests on the fitted dose curve; in most records, active means well fitted curve in the direction sought with a large enough effect; inconclusive means small, poorly fitted or top-dose-only effect, or another doubt; inactive means no such curve, though single readings can be large; an effect the other way counts as inactive or inconclusive.

Experiment [1] has as its target Cellular tumor antigen p53 (Homo sapiens) (UniProt P04637). The experiment can be described thus: Primary qHTS for small molecule compounds that upregulate eGFP-tagged delta133p53alpha (in N-terminal) cells. (AID 2060322). Further: nearly all actives have a fitted effect of over 75% in size. Further: potency means the concentration at half of the fitted maximal effect.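 On activation: cells pre-induced with doxycycline then dosed without doxycycline; series mostly up to about 56 µM; 0% = DMSO vehicle and 100% = reference activator.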 As to conditions: NCI-H358 eGFP-delta133p53alpha fluorescence, 24 h; activation: active compounds read high. In short, it runs like this:
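NCI-H358 cells pre-induced 24 h with 10 ng/ml doxycycline for eGFP-delta133p53alpha, plated dox-free and exposed 24 h at 37C to titrated compounds. Fixed, Hoechst-stained; gated GFP peak intensity by laser scanning cytometry, normalized to DMSO (0%) and 57.5 uM 5-azacytidine (100%).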
In general terms: Quantitative high-throughput screening tests each substance at several concentrations.

Experiment [2] deals with Aldehyde dehydrogenase, mitochondrial (Homo sapiens) (UniProt P05091). As to the kind of experiment: qHTS for Inhibitors of the Aldehyde Dehydrogenase Family (ALDH2) Primary screen (AID 2061308).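 Further: plate controls were vehicle for no effect and reference inhibitor for full effect; nearly all actives have a fitted effect of over 55% in size.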
The target of experiment [3] is Retinaldehyde dehydrogenase 3 (Homo sapiens) (UniProt P47895). As to the kind of experiment: qHTS for Inhibitors of the Aldehyde Dehydrogenase Family (ALDH1A3) Primary screen (AID 2061315).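 Further: plate controls were DMSO vehicle for no effect and reference inhibitor for full effect.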

Cellular tumor antigen p53 (Homo sapiens), sequence (P04637 whole entry, looked up): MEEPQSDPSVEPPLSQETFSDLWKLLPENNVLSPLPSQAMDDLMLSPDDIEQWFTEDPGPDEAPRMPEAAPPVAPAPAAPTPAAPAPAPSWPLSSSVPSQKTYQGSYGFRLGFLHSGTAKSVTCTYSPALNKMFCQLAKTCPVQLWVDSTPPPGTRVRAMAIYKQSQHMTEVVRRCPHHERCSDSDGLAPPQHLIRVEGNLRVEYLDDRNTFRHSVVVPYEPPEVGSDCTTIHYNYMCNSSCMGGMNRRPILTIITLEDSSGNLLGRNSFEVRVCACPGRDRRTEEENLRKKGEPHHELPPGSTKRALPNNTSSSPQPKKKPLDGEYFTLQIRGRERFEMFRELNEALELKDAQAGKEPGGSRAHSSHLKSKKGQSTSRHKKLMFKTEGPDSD

On to `CC1CCC2(C(=O)O)CCC3(C)C(=CCC4C5(C)CCC(O)C(C)(C(=O)O)C5CCC43C)C2C1(C)O` (stereo not given), for which, in experiment [1], the activation is -8.4%. For the same compound, the Potency entry in experiment [2] and in experiment [3] was “inactive” throughout.

As to `Cc1cc2c(c(=O)o1)C=C1CC[C@H]([C@H](C)Cn3cnc(=N)c4[nH]cnc43)C[C@@H]1O2`, the activation in experiment [1] was 14.3%. For the same compound, the Potency entry in experiment [2] and in experiment [3] was “inactive” each time.

For `CC(C)=CCCC1(C)C=Cc2c(c(C)cc3c2[nH]c2ccccc23)O1` (stereo not given), the activation in experiment [1] is 2.29%. Also, the Potency result in experiment [2] and in experiment [3] was “inactive” each time.

For the compound `CC(C)CNC(=O)/C=C/CCCCc1ccc2c(c1)OCO2`, the activation in experiment [1] is 10.7%. The Potency result in experiment [2] and in experiment [3] was “inactive” throughout.

`O=C(O)[C@H]1CCCC[C@H]1C(=O)N1CCc2ccccc2[C@H]1CN1C(=O)c2ccccc2C1=O`: in experiment [1], the activation is -3%. Besides, the Potency entry in experiment [2] and in experiment [3] was “inactive” each time.

As to `CC(C)CN(C[C@@H](O)[C@H](Cc1ccccc1)NC(=O)O[C@@H]1CO[C@H]2OCC[C@H]21)S(=O)(=O)c1ccc(N)cc1`, in experiment [1], the activation is -7.16%. Besides, the Potency result in experiment [2] and in experiment [3] was “inactive” in each case.

In the case of `CC(O)C1NC(=O)C2CCCN2C1=O` (stereo not given), the activation in experiment [1] was -25.2%. Also, the Potency result in experiment [2] and in experiment [3] was “inactive” throughout.

Consider `CC1CCC2(OC1)OC1CC3C4CC=C5CC(O)CC(O[C@@H]6OC[C@@H](O)[C@H](O)[C@H]6O)C5(C)C4CCC3(C)C1(O)C2C` (stereo not given in full), for which, in experiment [1], the activation was 16.8%. For the same compound, the Potency entry in experiment [2] and in experiment [3] was “inactive” in each case.

Take `C[C@H]1C(=O)N2c3ccccc3[C@@]3(O)C[C@@H]4C(=O)N[C@](C)(c5nc6ccccc6c(=O)n54)N1[C@@H]23`: the activation in experiment [1] is -2.29%. The Potency entry in experiment [2] and in experiment [3] was “inactive” each time.

As to `COC(=O)C1=C[C@@H](O)[C@@H](O)[C@H](O[C@@H]2O[C@H](COC(=O)/C=C/c3ccccc3)[C@@H](O)[C@H](O)[C@H]2O)C1`, the activation in experiment [1] is -3.05%. The Potency entry in experiment [2] and in experiment [3] was “inactive” in each case.

For the compound `C[C@@H]1CCC2C(C)(C)[C@H](O)[C@H](O)C[C@]2(C)[C@@]12Cc1c(O)cc3c(c1O2)CN(CCCC(=O)O)C3=O` (stereo not given in full), in experiment [1], the activation is -3.05%. Besides, the Potency entry in experiment [2] and in experiment [3] was “inactive” each time.

Take `COc1c(O)cc2c(c1O)C(=O)O[C@H](C)[C@H]2O`: the activation in experiment [1] was -14.5%. The Potency entry in experiment [2] and in experiment [3] was “inactive” each time.

As for `COC1CC(=O)C23C(=O)NC(Cc4c[nH]c5ccccc45)C2C(C)C2(C)OC2C3/C=C/CC(C)CC1O` (stereo not given), the Potency in experiment [1] was 13.1 µM (active). The Potency result in experiment [2] and in experiment [3] was “inactive” in each case.

As for `CC/C=C\CC1C(=O)C=CC1(CCCCCCCC(=O)O)OC(C)=O` (stereo not given), the activation in experiment [1] was -22.9%. In addition, the Potency result in experiment [2] and in experiment [3] was “inactive” each time.

Turning to `CN(C)CC1CCn2c(c(C3=C(c4cn(C)c5ccccc45)C(=O)NC3=O)c3ccccc32)C1` (stereo not given), the Potency in experiment [1] was 34.3 µM (active). Further, the Potency entry in experiment [2] and in experiment [3] was “inactive” throughout.

As for `COc1c(C(O)CC(C)C)ccc2c1C(=O)OCc1cc(C)cc(O)c1O2` (stereo not given), the activation in experiment [1] was -2.68%. For the same compound, the Potency result in experiment [2] and in experiment [3] was “inactive” in each case.

For the compound `COCC(c1ccc(C(F)(F)F)cc1)N1CCN(C2(C)CCN(C(=O)c3c(C)ncnc3C)CC2)CC1C` (stereo not given), in experiment [1], the activation is 12.4%. Besides, the Potency entry in experiment [2] and in experiment [3] was “inactive” throughout.

With `COc1ccc(Oc2c(Cl)cnn(C3c4ccccc4-c4ccccc43)c2=O)cc1`, the activation in experiment [1] was 13.4%. In addition, the Potency entry in experiment [2] and in experiment [3] was “inactive” each time.

For `CC(C)(OC1OC(CO)C(O)C(O)C1O)C1CCC(O)(CO)C2CC(=O)C(C)(O)C2C1` (stereo not given), the activation in experiment [1] is 22.9%. For the same compound, the Potency entry in experiment [2] and in experiment [3] was “inactive” each time.

On to `C=C(C)[C@@H]1CC[C@]2(CO)CC[C@]3(C)[C@H](CC[C@@H]4[C@@]5(C)CC[C@H](O)C(C)(C)[C@@H]5CC[C@]43C)[C@@H]12`, for which the Potency in experiment [1] was 10.4 µM (active). In addition, the Potency entry in experiment [2] and in experiment [3] was “inactive” in each case.

For the compound `C=C1[C@H](OC(C)=O)[C@H]2[C@@H](OC(C)=O)C(C)C[C@]2(OC(C)=O)C(=O)[C@H](C)/C=C/C(C)(C)C(=O)[C@H](OC(=O)C(C)C)[C@H]1OC(C)=O` (stereo not given in full), the activation in experiment [1] was -13.7%. Moreover, the Potency result in experiment [2] and in experiment [3] was “inactive” throughout.

`CC1COC(Nc2ccc3ncnc(Nc4ccc(OCc5nccs5)c(Cl)c4)c3c2)=N1` (stereo not given): the activation in experiment [1] was 13.4%. The Potency entry in experiment [2] and in experiment [3] was “inactive” each time.

Take `C[C@@H]1C[C@@H]([C@@H](O)C(C)(C)O)O[C@H]2C[C@@]3(C)C(=C12)C[C@H](O)[C@H]1[C@@]2(C)CCC(=O)C(C)(C)C2CC[C@@]13C` (stereo not given in full): the activation in experiment [1] was -6.87%. Further, the Potency entry in experiment [2] and in experiment [3] was “inactive” in each case.

`C/C1=C\[C@H]2OC(=O)[C@@H](C)[C@@H]2CC/C(C(=O)O)=C/CC1`: the activation in experiment [1] is -5.34%. The Potency result in experiment [2] and in experiment [3] was “inactive” throughout.

As to `COC(=O)c1ccccc1O[C@@H]1O[C@H](CO[C@@H]2OC[C@@H](O)[C@H](O)[C@H]2O)[C@@H](O)[C@H](O)[C@H]1O`, the activation in experiment [1] was -12.2%. Besides, the Potency result in experiment [2] and in experiment [3] was “inactive” in each case.
